For one assay, the system named is UISO. As to the kind of experiment: qHTS assay to identify novel small-molecules to repurpose for Merkel cell carcinoma treatment (AID 1296009). Further: nearly all actives have a fitted effect of over 60% in size. The settings on record: MCC and control cell lines, CellTiter-Glo viability, 72 h; series mostly up to 46 µM. The method in brief: (§1)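 Cell viability measured by CellTiter-Glo following 72 hr compound treatment at 37 degree celsius, with NPC and MIPE libraries tested in 8- and 11-point concentration series.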

The next assay has as its system WaGa. Described as above. To be noted: MCC and control cell lines, CellTiter-Glo viability, 72 h; series mostly up to 46 µM. In short, it runs like this:
as §1
Background: In ATP-based viability assays light output follows the ATP content of the culture.

The subject of another assay is C33A. Put plainly: Primary qHTS to identify gynecologic anti-cancer compounds using libraries of approved drugs and bioactive compounds (AID 1345084). Further: nearly all actives have a fitted effect of over 55% in size. Further: potency means the concentration at half of the fitted maximal effect. The settings on record: Gynecologic cancer cell panel viability, ATPlite luminescence, 48 h; series mostly up to 57.5 µM. The method in brief:
(§2)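 ATP-based viability (ATPlite), 1,000 cells/well, 16 h pre-incubation, 48 h compound at 37 C, 5% CO2, 15 min RT before read.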
A general note: qHTS replaces the single test concentration by a dilution series.

The test system of another assay is CAOV3. The assay is described as above. To be noted: Gynecologic cancer cell panel viability, ATPlite luminescence, 48 h; series mostly up to 57.5 µM. The method in brief: as §2
The subject of another assay is CASKI. The description is as above. The settings on record: Gynecologic cancer cell panel viability, ATPlite luminescence, 48 h; series mostly up to 57.5 µM. The method in brief: as §2
The subject of another assay is Es-2. Described as above. The settings on record: Gynecologic cancer cell panel viability, ATPlite luminescence, 48 h; series mostly up to 57.5 µM. In short, it runs like this:
as §2

The test system of the next assay is HeLa. Described as above. To be noted: Gynecologic cancer cell panel viability, ATPlite luminescence, 48 h; series mostly up to 57.5 µM. The method in brief:
as §2

The test system of another assay is Hek293T. The assay is described as above. The settings on record: Gynecologic cancer cell panel viability, ATPlite luminescence, 48 h, control line for the selectivity index; series mostly up to 57.5 µM. In short, it runs like this: as §2
In a further assay the test system is JEG-3. The assay is described as above. The settings on record: Gynecologic cancer cell panel viability, ATPlite luminescence, 48 h; series mostly up to 57.5 µM. In short, it runs like this:
as §2

A further assay has as its system OV90. The description is as above. The settings on record: Gynecologic cancer cell panel viability, ATPlite luminescence, 48 h; series mostly up to 57.5 µM. In short, it runs like this:
as §2

Inconclusive results are not listed. Some structures have more than one record in an assay (separate samples or runs), and their calls can disagree. Activity calls are given as the source filed them. The call rests on the fitted dose curve; in most records, active means well fitted curve in the direction sought with a large enough effect; inconclusive means small, poorly fitted or top-dose-only effect, or another doubt; inactive means no such curve, though single readings can be large; an effect the other way counts as inactive or inconclusive.

Potency and activity change, negative = cytotoxicity data for 23 compounds are collected here from PubChem BioAssay (NCATS).
On the % scale 0 is the no-effect control and ±100 the full control effect.

Turning to `Cc1scc2c1N(C(=O)CN1CCN(C)CC1)c1ccccc1NC2=O`, the Potency entry in the assay with UISO, in the assay with WaGa, in the assay on C33A, in the assay with CAOV3, in the assay on CASKI and in the assay with Es-2 was “inactive” each time. Also, the Potency result in the assay with HeLa, with Hek293T, in the assay with JEG-3 and with OV90 was “inactive” throughout.

Turning to `CSc1ccc(C(=O)c2[nH]c(=O)[nH]c2C)cc1`, the Potency entry in the assay on UISO, in the assay with WaGa, with C33A, in the assay with CAOV3, in the assay with CASKI and with Es-2 was “inactive” in each case. Also, the Potency entry in the assay with Hek293T, in the assay with JEG-3 and with OV90 was “inactive” in each case. The Potency in the assay with HeLa was 2 µM (active).

For the compound `CCCCCN(CCCCC)C(=O)C(CCC(=O)O)NC(=O)c1ccc(Cl)c(Cl)c1` (stereo unspecified), the Potency entry with UISO, in the assay with WaGa, with C33A, in the assay with CAOV3, with CASKI and with Es-2 was “inactive” each time. For the same compound, the Potency entry in the assay with HeLa, in the assay with Hek293T, in the assay on JEG-3 and in the assay on OV90 was “inactive” each time.

For the compound `CCn1nc(C(=O)O)c(=O)c2cc3c(cc21)OCO3`, the Potency result in the assay on UISO, in the assay with WaGa, in the assay with C33A, in the assay with CAOV3, in the assay with CASKI and with Es-2 was “inactive” throughout. For the same compound, the Potency result in the assay on Hek293T, with JEG-3 and in the assay with OV90 was “inactive” throughout.

Regarding `CC(C)NCC(O)c1cc(O)cc(O)c1` (stereo unspecified), the Potency entry in the assay on UISO, in the assay with WaGa, with C33A, in the assay on CAOV3, in the assay with CASKI and in the assay with Es-2 was “inactive” throughout. For the same compound, the Potency entry in the assay on HeLa, in the assay on Hek293T, in the assay on JEG-3 and with OV90 was “inactive” in each case.

As to `CCn1ccnc1CC1COc2ccccc2O1` (stereo unspecified), the Potency entry with UISO, in the assay on WaGa, in the assay with C33A, in the assay with CAOV3, with CASKI and in the assay with Es-2 was “inactive” throughout. Further, the Potency entry in the assay on Hek293T, with JEG-3 and with OV90 was “inactive” in each case.

With `NC(Cc1ccc(Cl)cc1)C(=O)O` (stereo unspecified), the activity change, negative = cytotoxicity was 36.5% [at 0.597 µM] (inactive) in the assay on UISO; 12.8% [at 0.597 µM] (inactive) in the assay on WaGa; 13.6% [at 0.462 µM] (inactive) in the assay on C33A; 0.059% [at 0.462 µM] (inactive) in the assay on CAOV3; 7.36% [at 0.462 µM] (inactive) in the assay on CASKI; 1.05% [at 0.462 µM] (inactive) in the assay with Es-2. Further, the activity change, negative = cytotoxicity in the assay with HeLa was 14.4% [at 0.462 µM] (inactive); with Hek293T, 0.47% [at 0.462 µM] (inactive); with JEG-3, 1.83% [at 0.462 µM] (inactive); in the assay with OV90, -16.1% [at 0.462 µM] (inactive).

On to `NC(=Nc1ccccc1)Nc1ccccc1`, for which the Potency entry in the assay on UISO, in the assay on WaGa, in the assay on C33A, with CAOV3, with CASKI and with Es-2 was “inactive” each time. Further, the Potency result with HeLa, with Hek293T and in the assay on JEG-3 was “inactive” each time. Further, in the assay on OV90, the Potency is 14.1 µM (active) and inactive.

As to `CC(N=C(NC#N)Nc1ccncc1)C(C)(C)C` (stereo unspecified), the Potency entry in the assay with UISO, in the assay with WaGa, with C33A, in the assay on CAOV3, in the assay on CASKI and in the assay with Es-2 was “inactive” each time. Also, the Potency entry with HeLa, in the assay on Hek293T and in the assay on OV90 was “inactive” throughout.

In the case of `CN(C)C(=O)Oc1ccc[n+](C)c1`, the Potency entry with UISO, in the assay with WaGa, with C33A, with CAOV3, in the assay with CASKI and in the assay with Es-2 was “inactive” in each case. The Potency entry in the assay on HeLa, in the assay with Hek293T, in the assay on JEG-3 and with OV90 was “inactive” in each case.

For `CN(C)CCN(Cc1cccs1)c1ccccn1`, the Potency entry in the assay with UISO, with WaGa, with C33A, in the assay with CAOV3, with CASKI and in the assay with Es-2 was “inactive” each time. The Potency result in the assay on Hek293T, in the assay with JEG-3 and with OV90 was “inactive” in each case.

With `CCO/C([O-])=N/c1c[n+](N2CCOCC2)no1`, the Potency result with UISO, in the assay on WaGa, in the assay with C33A, with CAOV3, in the assay with CASKI and in the assay with Es-2 was “inactive” in each case. The Potency entry in the assay with HeLa, in the assay with Hek293T, in the assay on JEG-3 and with OV90 was “inactive” in each case.

In the case of `OC(CCN1CCCCC1)(c1ccccc1)C1CCCCC1` (stereo unspecified), the Potency result in the assay on UISO, with WaGa, in the assay with C33A, in the assay with CAOV3, in the assay on CASKI and in the assay on Es-2 was “inactive” in each case. The Potency entry in the assay on Hek293T and in the assay on JEG-3 was “inactive” each time.

`NC1=NCC2c3ccccc3Cc3ccccc3N12` (stereo unspecified): the Potency result in the assay on UISO, with WaGa, in the assay on C33A, with CAOV3, in the assay with CASKI and in the assay on Es-2 was “inactive” in each case. Besides, the Potency entry with Hek293T and with JEG-3 was “inactive” throughout.

`C[C@]12CCC(=O)C=C1CC[C@@H]1[C@@H]2C(=O)C[C@@]2(C)[C@H]1CC[C@]2(O)C(=O)CO`: the Potency entry in the assay with UISO, in the assay with WaGa, in the assay with C33A, in the assay on CAOV3, with CASKI and in the assay with Es-2 was “inactive” throughout. The Potency result in the assay with Hek293T, in the assay with JEG-3 and in the assay on OV90 was “inactive” in each case.

On to `CC(=O)Nc1nnc(S(N)(=O)=O)s1`, for which the Potency entry in the assay on UISO, in the assay on WaGa, in the assay on C33A, with CAOV3, with CASKI and in the assay on Es-2 was “inactive” each time. Also, the Potency entry in the assay with Hek293T, with JEG-3 and in the assay with OV90 was “inactive” each time.

Consider `COCCc1ccc(OCC(O)CNC(C)C)cc1` (stereo unspecified), for which the Potency result in the assay on UISO, in the assay on WaGa, with C33A, in the assay with CAOV3, in the assay on CASKI and with Es-2 was “inactive” in each case. Moreover, the Potency entry with Hek293T, in the assay on JEG-3 and with OV90 was “inactive” each time.

Regarding `CCN1CCc2nc(N)oc2CC1`, the Potency entry in the assay on UISO, in the assay with WaGa, in the assay on C33A, in the assay with CAOV3, with CASKI and in the assay with Es-2 was “inactive” in each case. Also, the Potency entry in the assay on HeLa, with Hek293T, in the assay on JEG-3 and in the assay on OV90 was “inactive” in each case.

On to `CN/C(=C\[N+](=O)[O-])NCCSCc1ccc(CN(C)C)o1`, for which the Potency entry in the assay with UISO, in the assay on WaGa, in the assay on C33A, in the assay on CAOV3, in the assay with CASKI and in the assay on Es-2 was “inactive” throughout. In addition, the Potency entry with Hek293T and in the assay on JEG-3 was “inactive” in each case. The Potency in the assay with OV90 is 14.1 µM (active).

Consider `CNC1(C)C2CCC(C2)C1(C)C` (stereo unspecified), for which the Potency result with UISO, in the assay with WaGa, in the assay on C33A, in the assay on CAOV3, in the assay with CASKI and in the assay on Es-2 was “inactive” in each case. Besides, the Potency result in the assay on HeLa, in the assay on Hek293T, in the assay with JEG-3 and in the assay on OV90 was “inactive” each time.

As to `O=C(CCCN1CCC(O)(c2cccc(C(F)(F)F)c2)CC1)c1ccc(F)cc1`, the Potency entry in the assay with UISO, in the assay with WaGa, in the assay on C33A, with CAOV3, in the assay on CASKI and in the assay with Es-2 was “inactive” each time. Besides, the Potency entry in the assay on Hek293T and with JEG-3 was “inactive” each time.

For the compound `Cc1ccc(Cl)c(Nc2ccccc2C(=O)O)c1Cl`, the Potency result in the assay on UISO, in the assay with WaGa, in the assay on C33A, in the assay with CAOV3, in the assay on CASKI and with Es-2 was “inactive” each time. The Potency entry with HeLa, with Hek293T, with JEG-3 and in the assay with OV90 was “inactive” in each case.

With `C#CCN(C)CCCOc1ccc(Cl)cc1Cl`, the Potency result in the assay with UISO, in the assay with WaGa, in the assay on C33A, in the assay with CAOV3, in the assay on CASKI and in the assay with Es-2 was “inactive” in each case. In addition, the Potency result with HeLa, with Hek293T, in the assay with JEG-3 and in the assay on OV90 was “inactive” each time.
